Screening data deposited in PubChem BioAssay by several laboratories.
Y pestis TopoI: inhibitors of Yersinia pestis topoisomerase I | Y. pestis Topo-I cleavage product accumulation, plate reader | activity, % at 10 µM | hit rate 0.064% among 360,000 | AID 504884; in the data active = activity above about 50%, passing the limit was not always enough
BH1578 lux ind: induces V. cholerae light production without autoinducers; V. cholerae BH1578 lux reporter, luminescence, 6 h; activation, % at 18.7 µM; hit rate 0.16% among 350,000; in the data active = activation mostly above about 9.7%, no sharp cut-off
PrPC surface inh: inhibitors of human cell surface prion protein PrPC; hit rate 0.43% among 370,000; inhibition, % at 13.8 µM; TR-FRET read-out; AID 720596; in the data active = inhibition above about 24%; note: 0% = median of the test wells and 100% = reference compound wells
CCHF vOTU inh-1: CCHFV vOTU protease inhibition. Pep-AMC fluorescence. inhibition, % at 11.5 µM. hit rate 0.55% among 370,000; note: 0% = vehicle wells with enzyme and 100% = no enzyme wells
CCHF vOTU inh-2: confirmation of CCHF virus vOTU protease inhibitors | AID 686976 | shares compounds with CCHF vOTU inh-1 | hit rate 17% among 1,900 | inhibition, % at 11.5 µM | Recombinant CCHFV vOTU, Pep-AMC fluorescence
Active calls of the source: *; ! = a repeat was not active. Rows were chosen to be rich in hits. Some 1.1% of all compounds tested hit in one or more screens of this group. Cut-off read from the data, not from the text of the source, unless noted: active = inhibition above about 30%; inactive = the rest.

For CCOC(=O)C1(Cc2cccc(OC)c2)CCN(Cc2cccc(O)c2)CC1 the results were Y pestis TopoI 10, BH1578 lux ind -1, PrPC surface inh -6, CCHF vOTU inh-1 31* and CCHF vOTU inh-2 -23.
Screening O=c1oc2ccccc2c(N2CCCC2)c1[N+](=O)[O-] returned Y pestis TopoI 1, BH1578 lux ind 0, PrPC surface inh 1, CCHF vOTU inh-1 31* and CCHF vOTU inh-2 -15.
For COc1cc(/C=C2/C(=O)NN(c3ccc(Cl)c(Cl)c3)C2=O)cc([N+](=O)[O-])c1O the results were Y pestis TopoI -14, BH1578 lux ind inactive, PrPC surface inh -3, CCHF vOTU inh-1 38* and CCHF vOTU inh-2 -10.
Screening O=C(Cn1nnc(-c2ccccc2)n1)NNC(=O)c1ccccc1 returned Y pestis TopoI 2, BH1578 lux ind 1, PrPC surface inh 4 and CCHF vOTU inh-1 7.
CSc1ccc(/C=N\Nc2nncn2N)cc1 was read as Y pestis TopoI -13, BH1578 lux ind inactive, PrPC surface inh -9, CCHF vOTU inh-1 101* and CCHF vOTU inh-2 -7.
Screening CC(C)(C)c1ccc(/C=C(\c2nc3ccccc3[nH]2)S(=O)(=O)c2ccccc2)cc1 returned Y pestis TopoI 9 and BH1578 lux ind inactive.
CN(C)CCCNS(=O)(=O)c1ccc(Oc2ncc(C(F)(F)F)cc2Cl)cc1 was read as Y pestis TopoI -8, BH1578 lux ind inactive, PrPC surface inh -6 and CCHF vOTU inh-1 -2.
For CCOC(=O)c1c(CN(C)C)n(C)c2c(O)c(N=NC(N)=O)c3ccc(Br)cc3c12 the results were Y pestis TopoI -7, BH1578 lux ind -1, PrPC surface inh -11, CCHF vOTU inh-1 36* and CCHF vOTU inh-2 13.
CCOC(=O)/C(C#N)=C1/C=CN(c2ccccc2)C=N1 was read as Y pestis TopoI -1, BH1578 lux ind inactive, PrPC surface inh -16 and CCHF vOTU inh-1 14.
`CCc1nc2c(OCCOC)cccn2c1N(C)C(=O)Nc1ccccc1OC` gave Y pestis TopoI 12, BH1578 lux ind 0, PrPC surface inh -7 and CCHF vOTU inh-1 6.
For CC(=O)c1ccc(N2CCN(C(=O)C3CCCN(S(=O)(=O)c4cnc[nH]4)C3)CC2)cc1 (stereo not drawn) the results were Y pestis TopoI 5, BH1578 lux ind 0, PrPC surface inh 0, CCHF vOTU inh-1 34* and CCHF vOTU inh-2 -10.
Screening O=C(COC(=O)c1cccnc1Cl)NCC1CCCO1 (stereo not drawn) returned Y pestis TopoI 6, BH1578 lux ind inactive, PrPC surface inh 0 and CCHF vOTU inh-1 1.
Screening COc1ccc(OC)c(S(=O)(=O)n2cccn2)c1 returned Y pestis TopoI 0, BH1578 lux ind 0, PrPC surface inh 3 and CCHF vOTU inh-1 -9.
Screening COc1cccc(C(c2c(C)[nH]n(-c3ccccc3)c2=O)c2c(C)[nH]n(-c3ccccc3)c2=O)c1O returned Y pestis TopoI 2, BH1578 lux ind 0, PrPC surface inh 5, CCHF vOTU inh-1 99* and CCHF vOTU inh-2 -4.
`O=C(COC(=O)c1ccccc1SCC(=O)N1CCCC1)Nc1ccc(OC(F)F)cc1` gave Y pestis TopoI 7, BH1578 lux ind inactive, PrPC surface inh 2 and CCHF vOTU inh-1 -3.
Screening Cc1ccc([C@H]2C[C@@H](O)[C@H](n3cc(-c4ccc(F)cc4)nn3)CN2C(=O)C2CCCCC2)cc1 returned Y pestis TopoI 9, BH1578 lux ind 0, PrPC surface inh 8, CCHF vOTU inh-1 31* and CCHF vOTU inh-2 4.
`Cc1sc2ncnc(N3CCN(C(=O)c4ccco4)CC3)c2c1C` gave Y pestis TopoI 13, BH1578 lux ind -2, PrPC surface inh 7 and CCHF vOTU inh-1 7.
CCn1c(SCC(=O)Nc2ccc(Cl)cc2)nnc1C1CC1 was read as Y pestis TopoI 4, BH1578 lux ind inactive, PrPC surface inh 14 and CCHF vOTU inh-1 -3.
Screening O=C(COC(=O)c1ncc(Cl)c(Cl)c1Cl)NC1CCCCCC1 returned Y pestis TopoI 16, BH1578 lux ind inactive, PrPC surface inh 3, CCHF vOTU inh-1 41* and CCHF vOTU inh-2 8.
`CCCCCC(=O)N1C[C@@H](n2cc(-c3ccc(F)cc3)nn2)[C@H](O)C[C@@H]1c1ccc(Cl)cc1` gave Y pestis TopoI 30, BH1578 lux ind 0, PrPC surface inh 5, CCHF vOTU inh-1 34* and CCHF vOTU inh-2 5.
`COc1ccccc1N1CCN(CC(=O)Nc2ccccc2C(=O)NCCc2ccccc2)CC1` gave Y pestis TopoI 15, BH1578 lux ind inactive, PrPC surface inh 0 and CCHF vOTU inh-1 -2.
`Oc1ccc(/C=N\Nc2cc(N3CCOCC3)nc(N3CCOCC3)n2)c(O)c1` gave Y pestis TopoI -10, BH1578 lux ind 0, PrPC surface inh 0, CCHF vOTU inh-1 42* and CCHF vOTU inh-2 2.
Screening CCc1noc(C)c1C(=O)Nc1ccc(Cl)c(S(=O)(=O)N2CCCCC2)c1 returned Y pestis TopoI 15, BH1578 lux ind 1, PrPC surface inh 6, CCHF vOTU inh-1 32* and CCHF vOTU inh-2 -9.
`Cc1ccc(S(=O)(=O)N2[C@@H](c3ccc(C(C)(C)C)cc3)C(C(=O)O)=CC[C@H]2c2ccc(C(C)C)cc2)cc1` gave Y pestis TopoI 20, BH1578 lux ind inactive, PrPC surface inh -4, CCHF vOTU inh-1 47* and CCHF vOTU inh-2 15.
Screening COc1ccc(C(=O)Nc2cccc([N+](=O)[O-])c2)cc1Br returned Y pestis TopoI -4, BH1578 lux ind 1, PrPC surface inh 0 and CCHF vOTU inh-1 16.
`O=C(NCCN1CCOCC1)c1cn(CCc2ccccc2)nn1` gave Y pestis TopoI 5, BH1578 lux ind 0, PrPC surface inh -7 and CCHF vOTU inh-1 -6.
Screening CCOC(=O)/C=C1\CN(Cc2cc(OC)c(OC)c(OC)c2)S(=O)(=O)c2ccc(C(F)(F)F)cc21 returned Y pestis TopoI 4, BH1578 lux ind inactive, PrPC surface inh 6, CCHF vOTU inh-1 33* and CCHF vOTU inh-2 3.
For CC1(c2ccc3ccccc3c2)NC(=O)N(CC(=O)NCc2cccs2)C1=O (stereo not drawn) the results were Y pestis TopoI 4, BH1578 lux ind inactive, PrPC surface inh 4 and CCHF vOTU inh-1 6.
Cc1ccc(C2=C(O)c3ccccc3C(=O)C2=O)cc1 was read as Y pestis TopoI 6, BH1578 lux ind 0, PrPC surface inh -21 and CCHF vOTU inh-1 -4.
`CCCCCCc1nc(C(N)=O)c2[nH]c(=O)n(-c3ccc(OC)cc3OC)c2n1` gave Y pestis TopoI 16, BH1578 lux ind 0, PrPC surface inh -3, CCHF vOTU inh-1 30* and CCHF vOTU inh-2 2.
`CCOc1ccc(NC(=O)c2ccccc2NS(=O)(=O)c2ccc(F)cc2)c([N+](=O)[O-])c1` gave Y pestis TopoI 1, BH1578 lux ind 0, PrPC surface inh 2, CCHF vOTU inh-1 30* and CCHF vOTU inh-2 -4.
COCCNC(=S)N1C[C@H]2CON(C)[C@H]2C[C@H]1c1ccccc1Br was read as PrPC surface inh 5, CCHF vOTU inh-1 33* and CCHF vOTU inh-2 -21.
For CCCCCCn1c(=O)n2n(c1=O)[C@@H]1CN(S(=O)(=O)c3ccc(C)cc3)C[C@]1(O)[C@@H](OC(=O)Nc1cccs1)C2 the results were Y pestis TopoI 20, BH1578 lux ind 1, PrPC surface inh 7, CCHF vOTU inh-1 34* and CCHF vOTU inh-2 -6.
For CCC(C(=O)OC)n1cnc2c(nnn2-c2cccc(OC)c2)c1=O (stereo not drawn) the results were Y pestis TopoI 10, BH1578 lux ind inactive, PrPC surface inh -1 and CCHF vOTU inh-1 7.
